Molecules are shown by their SMILES. For part of these data: Potency and affinity values are given separately.

One experiment deals with Staphylococcus aureus. The experiment is described as follows: Antibacterial activity against Staphylococcus aureus MRSA ATCC 43300 (CO-ADD:GP_020); MIC in CAMBH media using NBS plates, by Resazurin F(560/590). Particulars: Concentration 20 uM, ASSAY_TEST Inhibition of Bacterial Growth, detection method Resazurin, Fluorescence (ex560/em590), MEDIA CAMHB, plate type 384well, CORNING #3640, time 18 hr. It counts as functional.

Another experiment concerns Acinetobacter baumannii. The experiment can be described thus: Antibacterial activity against Acinetobacter baumannii ATCC 19606 (CO-ADD:GN_034); MIC in CAMBH media using NBS plates, by Resazurin F(560/590). It counts as functional. Particulars: Concentration 20 uM, ASSAY_TEST Inhibition of Bacterial Growth, detection method Resazurin, Fluorescence (ex560/em590), MEDIA CAMHB, plate type 384well, CORNING #3640, time 18 hr. (In general: Resazurin is reduced to fluorescent resorufin, in cell work by metabolically active cells.)

Another experiment deals with Escherichia coli. The experiment is described as follows: Antibacterial activity against Escherichia coli ATCC 25922 (CO-ADD:GN_001); MIC in CAMBH media using NBS plates, by Resazurin F(560/590). Particulars: Concentration 20 uM, ASSAY_TEST Inhibition of Bacterial Growth, detection method Resazurin, Fluorescence (ex560/em590), MEDIA CAMHB, plate type 384well, CORNING #3640, time 18 hr. Format: functional.

A further experiment deals with Klebsiella pneumoniae. Particulars: Concentration 20 uM; ASSAY_TEST Inhibition of Bacterial Growth; detection method Absorption (OD600); MEDIA CAMHB; plate type 384well; NBS; CORNING #3640; time 18 hr.
In another experiment the test system is Candida albicans. As to conditions: 20 µM.
In another experiment the test system is Cryptococcus neoformans. As to conditions: Concentration 20 uM; ASSAY_TEST Inhibition of Fungal Growth; detection method Resazurin; Absorption (OD600-OD570); plate type 384well; NBS; CORNING #3640.

The term Inhibition denotes the change of the read-out against control, counted positive when it falls. Turning to `CC(C)(C)N=C(S)NC(C)(C)C`, the Inhibition with Staphylococcus aureus was 10.55%; in the experiment with Acinetobacter baumannii, -9.16%; in the experiment with Escherichia coli, 4.33%; in the experiment on Klebsiella pneumoniae, 8.8%; in the experiment on Candida albicans, 1%; in the experiment with Cryptococcus neoformans, -0.12%.
With `O=S1(=O)CCN(Cc2ccccn2)CC1`, the Inhibition came out at 22.86% in the experiment on Staphylococcus aureus; 16.69% with Acinetobacter baumannii; 26.77% in the experiment with Escherichia coli; 2.99% in the experiment with Klebsiella pneumoniae; 2.84% with Candida albicans; 12.19% in the experiment with Cryptococcus neoformans.
Consider `Sc1nc2ccccc2c2ccccc12`, for which the Inhibition in the experiment with Staphylococcus aureus was -5.22%; in the experiment on Acinetobacter baumannii, -10.6%; with Escherichia coli, 1.21%; in the experiment with Klebsiella pneumoniae it was 0.71%; with Candida albicans, 24.1%; in the experiment with Cryptococcus neoformans it was 19.7%.
As to `Oc1ccc(/N=N/c2nccs2)c(O)c1`, the Inhibition in the experiment with Staphylococcus aureus is -2.42%; with Acinetobacter baumannii it was 12.54%; in the experiment with Escherichia coli, -3.78%; with Klebsiella pneumoniae it was 17.07%; in the experiment on Candida albicans, 29.2%; with Cryptococcus neoformans, 2.7%.
On to `C#CCOCC1CN(c2ccccc2)C(=O)O1` (stereo not given), for which the Inhibition is -1.12% in the experiment with Staphylococcus aureus; 12.08% in the experiment on Acinetobacter baumannii; 6.4% with Escherichia coli; 9.96% in the experiment on Klebsiella pneumoniae; 6.35% with Candida albicans; -15.19% in the experiment with Cryptococcus neoformans.
As for `Cn1c(=O)c2nc(N3CCCCC3)[nH]c2n(C)c1=O`, the Inhibition with Staphylococcus aureus is 0.06%; in the experiment with Acinetobacter baumannii, -5.37%; with Escherichia coli, 9.83%; in the experiment on Klebsiella pneumoniae it was 1.37%; in the experiment with Candida albicans it was -1.65%; in the experiment with Cryptococcus neoformans, -9.97%.
`O=C(O)/C=C\C(=O)Nc1ccc(-c2ccccc2)cc1`: the Inhibition in the experiment on Staphylococcus aureus is -11.84%; in the experiment with Acinetobacter baumannii, 13.91%; in the experiment with Escherichia coli, -6.62%; in the experiment on Klebsiella pneumoniae it was 15.61%; in the experiment on Candida albicans, 23%; in the experiment with Cryptococcus neoformans, -5.96%.
Take `CCCCCC(=O)C(=O)c1ccc(O)cc1O`: the Inhibition in the experiment with Staphylococcus aureus was 10.4%; in the experiment with Acinetobacter baumannii it was 8.8%; with Escherichia coli, -2.2%; in the experiment on Klebsiella pneumoniae, 16.02%; in the experiment on Candida albicans it was 6.66%; with Cryptococcus neoformans, -6.56%.
Regarding `COc1ccc2c(c1)c1ccc3c(c1n2C)C(=O)C=CC3=O`, the Inhibition with Staphylococcus aureus was -28.89%; in the experiment with Acinetobacter baumannii it was 3.5%; in the experiment on Escherichia coli, -18.56%; in the experiment with Klebsiella pneumoniae, 4.14%; in the experiment with Candida albicans, 7%; in the experiment on Cryptococcus neoformans, 0.4%.
Turning to `CCOC(=O)c1nn(C)c2[nH]c(=O)n(C)c(=O)c12`, the Inhibition was 7.94% in the experiment with Staphylococcus aureus; 11.46% in the experiment with Acinetobacter baumannii; 12.75% in the experiment with Escherichia coli; 11.59% in the experiment on Klebsiella pneumoniae; 2.22% in the experiment on Candida albicans; -11.62% with Cryptococcus neoformans.
Take `COc1cc(/N=N/c2ccccc2C(=O)O)ccc1O`: the Inhibition is 46.16% with Staphylococcus aureus; -0.55% in the experiment on Acinetobacter baumannii; 0.38% in the experiment with Escherichia coli; 12.27% in the experiment on Klebsiella pneumoniae; -1.22% with Candida albicans; 3.74% with Cryptococcus neoformans.
Regarding `COC(=O)Cc1[nH]c(O)nc1C(=O)OC`, the Inhibition in the experiment on Staphylococcus aureus was 5.51%; in the experiment with Acinetobacter baumannii it was -8.26%; in the experiment on Escherichia coli it was 3.06%; with Klebsiella pneumoniae, 20.66%; in the experiment on Candida albicans, -0.45%; in the experiment with Cryptococcus neoformans it was -7.96%.
As for `Cn1ncc2c(NCc3ccccc3)ncnc21`, the Inhibition with Staphylococcus aureus was 5.23%; in the experiment with Acinetobacter baumannii, -15.8%; with Escherichia coli, 13.47%; in the experiment with Klebsiella pneumoniae, 1.24%; in the experiment on Candida albicans, -0.05%; in the experiment on Cryptococcus neoformans, -9.92%.
In the case of `Cc1ccc(-c2nc(-c3nccc4ccccc34)oc2-c2ccccc2)cc1`, the Inhibition is 17.39% in the experiment on Staphylococcus aureus; 5.86% with Acinetobacter baumannii; 4.4% with Escherichia coli; 6.85% in the experiment with Klebsiella pneumoniae; 18.7% in the experiment on Candida albicans; -2.8% in the experiment with Cryptococcus neoformans.
On to `Cc1cc(N2CCOCC2)nc(N2CCOCC2)n1`, for which the Inhibition is 0.14% in the experiment on Staphylococcus aureus; -0.73% with Acinetobacter baumannii; 6.71% with Escherichia coli; 4.64% with Klebsiella pneumoniae; 1.08% in the experiment with Candida albicans; -7.95% with Cryptococcus neoformans.
As for `O=C(O)C(c1ccccc1)C1(O)CCCCC1` (stereo not given), the Inhibition in the experiment on Staphylococcus aureus is 4.6%; in the experiment with Acinetobacter baumannii, -11.34%; in the experiment with Escherichia coli, 11.15%; in the experiment with Klebsiella pneumoniae, 5.64%; in the experiment on Candida albicans it was 0.92%; in the experiment on Cryptococcus neoformans it was -11.66%.
On to `COc1ccc(Br)c2c1C(=O)CC2`, for which the Inhibition in the experiment on Staphylococcus aureus is 10.21%; in the experiment with Acinetobacter baumannii, -14.67%; in the experiment with Escherichia coli it was 12.53%; in the experiment with Klebsiella pneumoniae it was -2.44%; with Candida albicans, 20.7%; in the experiment with Cryptococcus neoformans, -15.03%.
With `CC1CCCC(CC(=O)O)(CC(=O)O)C1` (stereo not given), the Inhibition in the experiment with Staphylococcus aureus is -13.43%; in the experiment with Acinetobacter baumannii, 0.95%; in the experiment with Escherichia coli it was -5.78%; in the experiment with Klebsiella pneumoniae, 6.3%; in the experiment on Candida albicans, 2.72%; with Cryptococcus neoformans, -2.12%.
With `NC1=C2C(=O)c3ccccc3C(=O)C2=C(N)CC1`, the Inhibition with Staphylococcus aureus is -13.27%; in the experiment with Acinetobacter baumannii, 1.08%; in the experiment with Escherichia coli, -5.53%; in the experiment on Klebsiella pneumoniae it was 8.56%; in the experiment on Candida albicans it was 22.9%; in the experiment with Cryptococcus neoformans, -5.51%.
Consider `Nc1ccc(Nc2ccccc2)c(S(=O)(=O)O)c1`, for which the Inhibition is 8.54% with Staphylococcus aureus; 9.36% in the experiment on Acinetobacter baumannii; -14.68% with Escherichia coli; 15.42% in the experiment with Klebsiella pneumoniae; 18.9% in the experiment on Candida albicans; 17.91% in the experiment on Cryptococcus neoformans.
For the compound `CC(=O)CC[N+](C)(C)C.[I-]`, the Inhibition is 1.22% with Staphylococcus aureus; -9.05% in the experiment with Acinetobacter baumannii; 1.86% in the experiment on Escherichia coli; 4.32% with Klebsiella pneumoniae; 4.03% in the experiment on Candida albicans; -9.72% with Cryptococcus neoformans.
For the compound `Nc1nc2cc([N+](=O)[O-])ccc2[nH]1`, the Inhibition with Staphylococcus aureus was 15.13%; in the experiment on Acinetobacter baumannii, -11.46%; with Escherichia coli it was 3.91%; in the experiment on Klebsiella pneumoniae, 4.78%; with Candida albicans, 0.21%; in the experiment on Cryptococcus neoformans, -13.6%.
On to `COC(=O)c1ccc(Cn2cnc3c(Cl)ncnc32)cc1`, for which the Inhibition with Staphylococcus aureus was -16.45%; in the experiment with Acinetobacter baumannii it was 0.57%; in the experiment with Escherichia coli, -10.62%; with Klebsiella pneumoniae, 2.87%; in the experiment on Candida albicans, -1.99%; in the experiment on Cryptococcus neoformans, 15.29%.
With `CCCCc1c(C)nc(S)nc1O`, the Inhibition with Staphylococcus aureus is 16.17%; with Acinetobacter baumannii it was -14.45%; in the experiment with Escherichia coli, 9.4%; in the experiment with Klebsiella pneumoniae it was 7.26%; in the experiment with Candida albicans, 2.04%; in the experiment on Cryptococcus neoformans, -3.51%.
As to `O=C(/C=C\c1ccc2ccccc2n1)c1cc(Cl)ccc1O`, the Inhibition is -11.69% with Staphylococcus aureus; -4.27% in the experiment with Acinetobacter baumannii; -19.12% in the experiment on Escherichia coli; 3.11% in the experiment on Klebsiella pneumoniae; 16.4% with Candida albicans; -1.96% in the experiment with Cryptococcus neoformans.
